Active and inactive are the calls of the source.
Key:
Albumin (Bos taurus) = Albumin (Bos taurus) (UniProt P02769); test: compounds binding labelled BSA control protein – biochemical, small-molecule microarray, Alexa647 label, 635/667 nm fluorescence, artefact control for SMM control protein annotation, profiling panel (AID 1118); conditions: BSA-A647 binding, fluorescence 635 nm, higher = more signal;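 note: score merges 667 nm emission intensity and signal-to-noise per printed compound spot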
[1] = probe aXIP binding to arrayed compounds – biochemical, NeuroSMM set, 635/667 nm fluorescence, primary screen (AID 1119); conditions: small-molecule microarray, higher = more signal, called active from +8 up or from −8 down;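 note: probe is the protein aXip251-270 applied at 1 µg/mL to compound-printed slides; binding of probe to printed compounds measured as 667 nm fluorescence plus signal to noise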
[2] = probe aNOTCH3 binding on compound microarray – biochemical, small-molecule microarray, 635/667 nm fluorescence, primary screen (AID 1120); conditions: higher = more signal;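 note: probe is a biotin-tagged antibody raised against NOTCH3 rather than NOTCH3 protein; score merges spot fluorescence near 667 nm with spot signal to noise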
[3] = probe aNOTCH2 binding on compound microarray – biochemical, small-molecule microarray, 635/667 nm fluorescence, primary screen (AID 1121); conditions: higher = more signal;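 note: score merges feature fluorescence read at 667 nm with its signal to noise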
[4] = target: Carbonic anhydrase 2 (Homo sapiens) (UniProt P00918); test: compounds binding carbonic anhydrase 2 – biochemical, small-molecule microarray, Alexa647-labelled CAII, profiling panel (AID 1122); conditions: CAII-A647 binding fluorescence, higher = more signal
[5] = COS7 lysate on small-molecule microarray, probe aHis, 635 nm (AID 1123); conditions: COS7 cell lysate, fluorescence, higher = more signal;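 note: z-score combines 667nm fluorescence intensity with signal-to-noise per printed compound spot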
[6] = probe aLAP1 signal on lysate-treated microarray – cell lysate, small-molecule microarray, COS7 lysate, primary screen (AID 1124); conditions: probe aLAP1, fluorescence, higher = more signal;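 note: lysate comes from COS7 cells expressing LAP1 and is applied at 0.3 µg/mL; score merges spot fluorescence near 667 nm with signal-to-noise over triplicate slides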
Sam68 (KHDRBS1) = test: compounds binding KHDRBS1 protein – biochemical, small-molecule microarray, 635 nm fluorescence, primary screen (AID 1125); conditions: higher = more signal;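 note: score merges 667 nm channel intensity with signal to noise over triplicate slides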
[7] = system: Chordin-like protein 2 (CHRDL2); test: compounds binding chordin-like 2 – biochemical, small-molecule microarray, 635 nm fluorescence, primary screen (AID 1126); conditions: fluorescence 635 nm, higher = more signal;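 note: printed compound slides probed with Chrdl2 protein at 4 µg/mL for 1 h at 4 C; score merges 667 nm emission intensity with signal to noise over three replicate slides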
[8] = target: Concanavalin-A (Canavalia ensiformis) (UniProt P02866); test: compounds binding concanavalin A lectin – biochemical, small-molecule microarray, Alexa647 label, 635 nm, artefact control for SMM control protein annotation, primary screen (AID 1127); conditions: ConA-A647 binding fluorescence, higher = more signal;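 note: z combines 667 nm emission intensity with signal-to-noise across three replicate slides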
[9] = compounds binding Alexa647 anti-His antibody – biochemical, small-molecule microarray, 635 nm fluorescence, artefact control for SMM control protein annotation, primary screen (AID 1128); conditions: higher = more signal;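 note: score merges feature fluorescence with signal-to-noise for each printed compound spot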
[10] = system: Human papillomavirus type 1a E7 protein (residues 1-88); test: HPV1a E7 small-molecule binders, primary screen, biochemical, small-molecule microarray, residues 1-88, 635 nm (AID 1129); conditions: small-molecule microarray binding, fluorescence 635 nm; higher = more signal
[11] = target: Focal adhesion kinase 1 (Homo sapiens) (UniProt Q05397); test: PTK2 protein binding on printed compound slides – biochemical, small-molecule microarray, 635/667 nm fluorescence, BSA, DTT, primary screen (AID 1130); conditions: 635 nm fluorescence, higher = more signal;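 note: composite of spot emission at 667 nm and signal to noise over triplicate slides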
[12] = system: Fibrinogen (Alexa647-labelled); test: Alexa647-fibrinogen binding to printed small molecules – biochemical, small-molecule microarray, 635/667 nm fluorescence, artefact control for SMM control-protein annotation, profiling panel (AID 1131); conditions: fibrinogen-A647 binding fluorescence, higher = more signal;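 note: z-score merges 667 nm fluorescence with per-spot signal-to-noise over triplicate slides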
[13] = target: Follistatin (Homo sapiens) (UniProt P19883); test: FST protein binding to printed compounds – biochemical, small-molecule microarray, 635/667 nm fluorescence, primary screen (AID 1132); conditions: 635 nm fluorescence, higher = more signal
[14] = target: Fibroblast growth factor 2 (Homo sapiens) (UniProt P09038); test: basic fibroblast growth factor binding to printed compounds – biochemical, small-molecule microarray, 635/667 nm fluorescence, primary screen (AID 1133); conditions: FGF2, fluorescence 635/667, higher = more signal
[15] = JC-1 mitochondrial potential readout, lung cancer cells – cell-based, A549, JC-1 fluorescence, basal, 24 h, 100 nL, profiling panel (AID 1138); conditions: higher = more signal;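 note: A549 lung adenocarcinoma cells under basal conditions with no added stimulus; test concentration not given here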
Lefty1 = Lefty1 protein binding to printed compounds – biochemical, small-molecule microarray, 635/667 nm fluorescence, primary screen (AID 1139); conditions: fluorescence 635/667, higher = more signal
[16] = system: wheat germ agglutinin (Triticum aestivum), Alexa647-labelled; test: Alexa647-WGA lectin binding to printed small molecules – biochemical, small-molecule microarray, 635/667 nm fluorescence, artefact control for SMM control-protein annotation, profiling panel (AID 1140); conditions: WGA-A647 binding, 635 nm fluorescence, higher = more signal;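 note: score merges 667 nm feature emission with signal to noise over triplicate slides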
[17] = target: Luciferin 4-monooxygenase (Photinus pyralis) (UniProt P08659); test: inhibition of purified Photinus pyralis luciferase – biochemical, luminescence, purified enzyme, 2006 set, primary screen (AID 1141); conditions: purified firefly luciferase, SteadyGlo luminescence, 30 min; higher = more signal, called active from +8 up or from −8 down;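 note: cell-free assay with purified firefly luciferase at 100 ng per well in PBS; test concentration not given here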
Luciferin 4-monooxygenase (Photinus pyralis), sequence (P08659 whole entry, looked up): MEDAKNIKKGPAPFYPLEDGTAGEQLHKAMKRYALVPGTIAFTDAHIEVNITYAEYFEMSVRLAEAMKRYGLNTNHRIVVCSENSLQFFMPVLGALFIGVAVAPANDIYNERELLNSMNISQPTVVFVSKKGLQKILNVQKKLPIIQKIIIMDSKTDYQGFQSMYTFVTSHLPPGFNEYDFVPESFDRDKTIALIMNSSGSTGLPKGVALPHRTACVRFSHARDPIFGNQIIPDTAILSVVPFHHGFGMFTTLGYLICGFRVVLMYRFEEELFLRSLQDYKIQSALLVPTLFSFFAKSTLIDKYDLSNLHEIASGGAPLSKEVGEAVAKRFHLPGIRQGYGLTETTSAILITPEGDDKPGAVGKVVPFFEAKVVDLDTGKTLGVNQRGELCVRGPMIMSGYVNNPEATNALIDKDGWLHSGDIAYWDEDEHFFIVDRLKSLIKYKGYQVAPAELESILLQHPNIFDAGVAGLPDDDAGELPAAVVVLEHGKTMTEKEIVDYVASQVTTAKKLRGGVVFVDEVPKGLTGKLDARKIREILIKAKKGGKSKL

Follistatin (Homo sapiens), sequence (P19883 whole entry, looked up): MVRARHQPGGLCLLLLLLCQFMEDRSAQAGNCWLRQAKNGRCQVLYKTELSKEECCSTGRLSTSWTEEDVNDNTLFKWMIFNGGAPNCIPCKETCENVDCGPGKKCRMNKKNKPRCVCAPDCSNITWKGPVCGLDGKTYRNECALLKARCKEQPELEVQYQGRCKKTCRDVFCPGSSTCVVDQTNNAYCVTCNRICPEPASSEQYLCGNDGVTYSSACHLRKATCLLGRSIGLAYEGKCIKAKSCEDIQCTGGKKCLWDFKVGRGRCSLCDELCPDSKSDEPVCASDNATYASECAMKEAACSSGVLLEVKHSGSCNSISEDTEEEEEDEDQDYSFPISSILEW
Albumin (Bos taurus), sequence (P02769 whole entry, looked up): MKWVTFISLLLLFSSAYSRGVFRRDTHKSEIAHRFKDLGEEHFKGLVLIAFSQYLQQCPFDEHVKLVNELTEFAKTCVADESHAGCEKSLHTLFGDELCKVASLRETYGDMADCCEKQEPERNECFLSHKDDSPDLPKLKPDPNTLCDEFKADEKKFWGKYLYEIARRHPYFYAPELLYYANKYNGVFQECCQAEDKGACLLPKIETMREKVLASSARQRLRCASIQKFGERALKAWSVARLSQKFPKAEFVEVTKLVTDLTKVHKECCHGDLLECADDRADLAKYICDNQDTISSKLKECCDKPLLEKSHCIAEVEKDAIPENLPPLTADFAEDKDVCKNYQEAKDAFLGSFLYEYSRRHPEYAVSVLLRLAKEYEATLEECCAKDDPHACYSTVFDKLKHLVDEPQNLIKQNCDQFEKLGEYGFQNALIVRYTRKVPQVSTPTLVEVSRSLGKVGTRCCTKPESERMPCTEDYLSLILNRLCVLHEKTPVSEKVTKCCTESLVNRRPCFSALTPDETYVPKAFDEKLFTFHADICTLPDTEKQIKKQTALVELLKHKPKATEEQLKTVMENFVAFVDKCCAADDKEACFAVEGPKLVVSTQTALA
Focal adhesion kinase 1 (Homo sapiens), sequence (Q05397 whole entry, looked up): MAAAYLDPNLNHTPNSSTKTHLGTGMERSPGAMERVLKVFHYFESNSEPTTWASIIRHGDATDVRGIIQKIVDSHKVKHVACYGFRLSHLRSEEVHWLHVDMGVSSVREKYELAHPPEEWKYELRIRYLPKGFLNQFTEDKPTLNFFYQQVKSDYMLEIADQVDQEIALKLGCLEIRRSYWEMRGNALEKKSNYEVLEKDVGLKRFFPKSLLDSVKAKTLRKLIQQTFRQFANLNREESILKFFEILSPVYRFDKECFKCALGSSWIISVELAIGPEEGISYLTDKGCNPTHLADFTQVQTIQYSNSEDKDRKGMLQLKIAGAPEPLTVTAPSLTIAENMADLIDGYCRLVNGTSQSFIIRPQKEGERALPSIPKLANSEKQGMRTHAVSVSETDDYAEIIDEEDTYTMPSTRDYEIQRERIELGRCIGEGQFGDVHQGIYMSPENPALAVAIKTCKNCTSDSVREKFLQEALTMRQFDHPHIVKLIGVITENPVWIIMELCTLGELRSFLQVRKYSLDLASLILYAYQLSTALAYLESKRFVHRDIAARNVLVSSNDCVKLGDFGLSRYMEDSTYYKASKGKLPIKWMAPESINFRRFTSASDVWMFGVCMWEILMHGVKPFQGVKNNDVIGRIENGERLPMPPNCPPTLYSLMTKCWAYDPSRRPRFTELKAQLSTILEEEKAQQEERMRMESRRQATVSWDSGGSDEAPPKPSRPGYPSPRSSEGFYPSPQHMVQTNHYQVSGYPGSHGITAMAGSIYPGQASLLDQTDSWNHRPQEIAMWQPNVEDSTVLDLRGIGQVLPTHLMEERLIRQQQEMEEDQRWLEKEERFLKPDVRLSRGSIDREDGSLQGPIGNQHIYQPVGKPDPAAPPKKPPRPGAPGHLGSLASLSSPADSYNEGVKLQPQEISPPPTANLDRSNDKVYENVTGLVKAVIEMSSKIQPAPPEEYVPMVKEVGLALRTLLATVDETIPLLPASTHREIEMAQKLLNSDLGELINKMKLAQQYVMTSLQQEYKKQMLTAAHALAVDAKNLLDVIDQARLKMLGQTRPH
Fibroblast growth factor 2 (Homo sapiens), sequence (P09038 whole entry, looked up): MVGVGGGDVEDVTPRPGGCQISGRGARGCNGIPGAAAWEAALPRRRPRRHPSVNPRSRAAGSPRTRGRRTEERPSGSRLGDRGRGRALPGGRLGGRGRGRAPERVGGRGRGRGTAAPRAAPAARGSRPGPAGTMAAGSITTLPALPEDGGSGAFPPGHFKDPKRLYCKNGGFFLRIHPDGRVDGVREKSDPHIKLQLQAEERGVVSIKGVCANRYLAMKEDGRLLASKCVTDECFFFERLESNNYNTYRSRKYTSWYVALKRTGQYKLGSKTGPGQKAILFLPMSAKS
Concanavalin-A (Canavalia ensiformis), sequence (P02866 whole entry, looked up): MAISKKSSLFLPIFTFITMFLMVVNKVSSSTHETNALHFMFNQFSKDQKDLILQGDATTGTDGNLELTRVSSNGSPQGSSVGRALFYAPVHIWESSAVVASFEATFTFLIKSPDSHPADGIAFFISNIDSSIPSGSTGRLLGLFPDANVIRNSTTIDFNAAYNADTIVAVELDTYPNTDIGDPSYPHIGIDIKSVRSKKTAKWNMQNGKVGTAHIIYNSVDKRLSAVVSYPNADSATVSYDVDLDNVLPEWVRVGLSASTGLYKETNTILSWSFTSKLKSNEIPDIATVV

Row | SMILES | composite z-score (Albumin (Bos taurus)) | composite Z-score [1] | composite z-score [2] | composite z-score [3] | composite z-score [4] | composite z-score [5] | composite z-score [6] | composite z-score (Sam68 (KHDRBS1)) | composite z-score [7] | composite z-score [8] | composite z-score [9] | composite z-score [10] | composite z-score [11] | composite z-score [12] | composite z-score [13] | composite z-score [14] | z-score [15] | composite z-score (Lefty1) | composite z-score [16] | z-score [17]
1 | C=C(C(=O)CC[C@H](OC(=O)c1cccnc1)c1ccccc1OCCO)C(C)C | -0.609 | -0.507 (inactive) | 0.143 | -0.129 | 0.543 | 1.28 | 0.86 | 0.912 | 1.39 | 0.49 | 0.971 | 0.834 | 0.092 | 0.101 | 1.42 | 1.83 | 0.0404 | 1.44 | 0.0398 | -0.0549 (inactive)
2 | CC(C)CNC(=O)[C@@]1(C)c2ccccc2C(=O)N(C(C)C)[C@H]1c1ccc(CO)cc1 | -1.44 | -0.0662 (inactive) | -0.146 | -0.132 | 0.903 | -0.445 | -0.121 | -1.06 | -1.02 | -2 | -0.105 | -1.79 | 0.175 | -1.07 | -0.0856 | -0.379 | -0.265 | -0.353 | -0.148 | 0.691 (inactive)
3 | CCCCCCCCCCC(O)C1C=CC2C(=O)N(c3ccccc3)C(=O)C2N1Nc1ccc([N+](=O)[O-])cc1 (stereo not given) | 0.804 | 0.568 (inactive) | 0.216 | -0.0984 | 0.594 | 1.63 | 0.109 | 1.31 | -0.301 | 1.05 | 0.774 | 1.22 | 0.525 | 0.992 | 0.8 | 0.378 | 2.09 | 0.371 | 0.56 | 1.86 (inactive)
4 | COC(=O)[C@@]1(Cc2ccc(F)cc2)[C@H]2c3cc(C(=O)N(C)C)n(CCCNc4ccc(C(F)(F)F)cc4Cl)c3C[C@H]2CN1C(=O)c1ccccc1 | 1.03 | -0.214 (inactive) | 0.568 | 0.116 | 0.778 | 2.87 | 0.12 | 1.3 | -0.841 | 1.17 | 2.17 | 1.24 | 0.903 | 1.01 | 0.543 | -0.123 | 0.284 | 0.0748 | 1.3 | 0.579 (inactive)
5 | Cc1cccc(/C=C/C=O)c1 | 0.92 | -0.77 (inactive) | -0.139 | -0.104 | -0.0363 | 0.93 | 0.364 | 0.339 | -0.058 | 0.786 | -0.109 | -0.115 | 0.0048 | 0.458 | 0.198 | -0.163 | 0.538 | -0.119 | 0.718 | -0.953 (inactive)

Reference: PubChem BioAssay
